Among all 31,000 sequences or so, about 1,400 (4.5%) were called active.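 How the source made its calls: active means median seed-adjusted z-score above 1 or below -1; inactive means the rest.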 The sample as a whole holds a higher share of actives than the screen did.
Experiment: Novel Modifiers of Survival Motor Neuron (SMN) Protein: Gene Identification via Genome-wide siRNA Screen
Conditions: HEK293T SMN2-luciferase reporter, siRNA knockdown, 72 h; actives lie on both sides
Description: Spinal muscular atrophy (SMA) is the most common neuromuscular autosomal recessive disorder and one of the leading genetic causes of infant death. SMA results from mutations inducing loss of function or deletion in the survival of motor neuron-1 gene (SMN1), leading to deficiency of the survival motor neuron (SMN) protein. Although a second nearly identical gene, SMN2, is retained in humans, its expression primarily produces an aberrantly spliced isoform that is largely unstable and quickly degraded. We performed a genome-wide RNAi screen using a cell-based reporter assay to identify genes and pathways that modulate SMN protein stability. The screen identified over 200 genes that led to the greatest increase or decrease in luciferase expression.
Using HEK293T cells stably expressing a luciferase reporter that combines the promoter and splicing based cassettes in tandem with the major portion of the native SMN2 cDNA with luciferase, we performed a genome-wide RNAi screen to identify modulators of SMN protein levels. Luciferase is expressed when full-length SMN protein is generated with luminescence signal proportional to SMN protein levels. Our luciferase-based reporter assay was used to screen Ambion Silencer Select Human Druggable Genome siRNA library (10418 genes, 3 unique siRNAs per gene) using lipid-based reverse transfection.
Briefly, 1 pmol of each siRNA was spotted to a well of a 384-well plate (Corning, Corning, NY) and 20 microL of serum-free DMEM containing […] of Lipofectamine RNAiMax (Life Technologies, Carlsbad, CA) was then added to each well. Transfected cells were maintained at 37 degrees C in 5% CO2 for 72 hours, 20 microL of ONE-Glo Reagent (Promega) was added to wells for luciferase quantification. Raw luminescence reads were normalized to Ambion(R) Silencer(R) Negative Control #2 siRNA, then log10 transformed. A robust statistical measure of median absolute deviation (MAD) to standardize siRNA activities from each screen. Common Seed Analysis was used to help prioritize clean hits as opposed to those appearing to arise from seed based off-target effects. Candidate modulators were defined as the genes having a MAD score greater than 1.0 or less than -1.0.
With CUGUGGUCUCUGUCUCUUATT against GPR75 the median seed-adjusted z-score was 0 (inactive).
In the case of CACUCAACAUUACAGAUUUTT against ZNF514, the median seed-adjusted z-score is reported as 0.125 (inactive).
In the case of CCCUCUUUGGUCUAACUCATT against HOXA3, the median seed-adjusted z-score is reported as 0.315 (inactive).
With AGUGAACUCCGGUCCUGCATT against RAB11FIP3 the median seed-adjusted z-score was 0.0361 (inactive).
In the case of CAGUCUUACUGGGAACAAUTT against TGDS, the median seed-adjusted z-score is reported as -0.196 (inactive).
With ACUACUUCCUGAACCGGGATT against CD2BP2 the median seed-adjusted z-score was -0.455 (inactive).
For GCAUGAAUGCAACCUGAUUTT against DDX55, the median seed-adjusted z-score was 0.507 (inactive).
For CGAGAUAACUACUUUCGGATT against RALB, the median seed-adjusted z-score was -0.534 (inactive).
For GCUGCUAUCAGUGAACGGATT against LIN7A, the median seed-adjusted z-score was -1.39 (active).
With GCAACUACUUCCGAUCUAATT against KIF17 the median seed-adjusted z-score was -0.151 (inactive).
In the case of GAAUGUAUCAGCUACCGAUTT against HYAL4, the median seed-adjusted z-score is reported as -0.236 (inactive).
With CAAACGUAUUAGUUCAGCATT against KIF20B the median seed-adjusted z-score was 0 (inactive).
With UGCUCUCUGUUGCAUUGAATT against IAPP the median seed-adjusted z-score was -0.157 (inactive).
In the case of CACGGGAUAUGGAACGAAATT against CXCR7, the median seed-adjusted z-score is reported as -0.511 (inactive).
With ACGGCUACGUGGUAAAGGATT against RPS6KA1 the median seed-adjusted z-score was 0.194 (inactive).
For GGAAAACAAGCUCAUCAAUTT against HOXA6, the median seed-adjusted z-score was -0.282 (inactive).
In the case of CUACCAGCCCUACACCAUUTT against CCL1, the median seed-adjusted z-score is reported as 0.537 (inactive).
For GCAAGAGAGUCUCAAAUUUTT against EVX1, the median seed-adjusted z-score was 1 (active).
In the case of GAAGCAGUGCCAAUGAACATT against TCEB2, the median seed-adjusted z-score is reported as 1.28 (active).
In the case of GUCUGUAACUGAGCAAGGATT against YWHAZ, the median seed-adjusted z-score is reported as 0.721 (inactive).
With GGCUGGACAGUAAUUCAGATT against ANGPTL4 the median seed-adjusted z-score was 1.37 (active).
In the case of GAAGCGGCAUUAGCAGAGATT against ISOC1, the median seed-adjusted z-score is reported as 0.104 (inactive).
For CAGGCUUUGUUAGACGUAATT against ZNF157, the median seed-adjusted z-score was 0.137 (inactive).
With GAAUCGCAAGGAUAUGAUATT against MSH2 the median seed-adjusted z-score was 0 (inactive).
For CAAUCUCCGCAAAAAUGGATT against PCMT1, the median seed-adjusted z-score was 0.139 (inactive).
For GGCUAGUACUGACAGAUGATT against CREB3, the median seed-adjusted z-score was 0.0509 (inactive).
With GAACAGAUGUUUGAGACUUTT against GUCA1A the median seed-adjusted z-score was 0.101 (inactive).
In the case of GGCAUUAUCUGGAUCACUUTT against PATE1, the median seed-adjusted z-score is reported as 1.21 (active).
With GGUUCUCAGGAGCACCAGATT against OASL the median seed-adjusted z-score was 1.02 (active).
With GGAUGAUGAGUACUCUGAATT against COL7A1 the median seed-adjusted z-score was 1.08 (active).
With GGCUUGAGUUCAUUCAGAATT against PKN3 the median seed-adjusted z-score was 0.476 (inactive).
For GGUCUUUACUGGAUUCAGATT against SERINC3, the median seed-adjusted z-score was 0.29 (inactive).
In the case of GCAGUGCGUUCAGUGCAAATT against FHL2, the median seed-adjusted z-score is reported as 0.475 (inactive).
In the case of GGCUGAUUACGUUCGGGAATT against MYL2, the median seed-adjusted z-score is reported as -0.0369 (inactive).
In the case of GAAAAUUGCUCACUUUGAUTT against DAPK2, the median seed-adjusted z-score is reported as 0.268 (inactive).
For CAGUUGUCCUUGUGGAUAATT against TTF1, the median seed-adjusted z-score was 1.76 (active).
For CCCUUAAUUUUGUAACAGATT against SLC7A6, the median seed-adjusted z-score was -0.0877 (inactive).
With GCAUCGCUGUUACCCAUCUTT against CCRN4L the median seed-adjusted z-score was -0.572 (inactive).
In the case of GGCUGUAAACUGCGCAUCATT against APOBEC2, the median seed-adjusted z-score is reported as 0.232 (inactive).
For GCAGCCCUGAUGUCCAGUATT against EFS, the median seed-adjusted z-score was -0.299 (inactive).
With AGCUACUAGUGGAGCAGAATT against BAT1 the median seed-adjusted z-score was -1.49 (active).
In the case of CUAGAUAUCGUGGACCUCATT against PYDC1, the median seed-adjusted z-score is reported as -1.44 (active).
With CAUCUUCAGUCUGUACAAATT against KIR2DL5B the median seed-adjusted z-score was 1.72 (active).
With GCCCAUUGGAUAUCAGUAUTT against STRADB the median seed-adjusted z-score was 0.21 (inactive).
With AUACAUCAAAGAUUAGUAATT against NTS the median seed-adjusted z-score was 0.518 (inactive).
With AGACUUUAAGGAGAAAACATT against YAF2 the median seed-adjusted z-score was 0 (inactive).
In the case of GGCUAACAUUAGAACACUUTT against MED6, the median seed-adjusted z-score is reported as -2.15 (active).
With GAACUAAUCCUGUUCAACATT against ATXN3 the median seed-adjusted z-score was 0.04 (inactive).
With GACGGAAAGACUUACGUUATT against EIF2AK2 the median seed-adjusted z-score was 0.419 (inactive).
With CCGCUGUUAUCAUUACCAUTT against KIR2DL5B the median seed-adjusted z-score was 1.72 (active).
For GCCGUUUAAUACCCGAUGATT against RNF125, the median seed-adjusted z-score was 0.204 (inactive).
For ACAUCGUAGUGGGACGAAUTT against EXOSC2, the median seed-adjusted z-score was -0.0798 (inactive).
For GAAGGAAUGAAAUCCGGAATT against TRIM8, the median seed-adjusted z-score was -0.296 (inactive).
With GAGAAGAAGUUCUUAAGGATT against ALKBH8 the median seed-adjusted z-score was -0.487 (inactive).

Source: PubChem BioAssay AID1347426 (Functional Genomics Laboratory (NCATS/FGL), 2020)
